Reference: PubChem BioAssay (EPA / NIEHS)
Several values for one entry are separate records, joined by “and”; a condition that tells them apart may be missing. Identical values can stand only once. Inconclusive results are not listed. Where a structure was tested more than once in an assay, its records may differ in their call. Activity calls are given as the source filed them. Rule for the calls, unless noted: active = hit-call score of the fitted dose curve at least 0.9, where 1 is the maximum; inactive = score below 0.9.

Experiments:
[1] = target: Estrogen receptor (Homo sapiens) (UniProt P03372); test: OT_ERa_GFPERaERE_0120: Odyssey Thera (OT) 2-hour HeLa Transcription Induction Assay for Estrogen Receptor (AID 2283382; active = hit-call score of the fitted dose curve at least 0.9, where 1 is the maximum)
Summary of the method: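 HeLa, 384-well, 2 h chemical exposure; GFP reporter induction (ERE), fluorescence microscopy; high content image analysis; positive fitting direction vs DMSO.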

[2] = target: Bile acid receptor (Homo sapiens) (UniProt Q96RI1); test: OT_FXR_FXRSRC1_1440: Odyssey Thera (OT) 24-hour HEK293T Protein-Complementation Assay for Farnesoid X receptor/SRC-1 Co-activator (AID 2283384; active = hit-call score of the fitted dose curve at least 0.9, where 1 is the maximum)
Summary of the method: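 Compounds are applied to human kidney HEK293T cells expressing bait and prey fused to reporter protein fragments; after 24 h, reconstituted reporter fluorescence is measured. Activity is fitted as signal gain over DMSO.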

[3] = target: Peroxisome proliferator-activated receptor gamma (Homo sapiens) (UniProt P37231); test: OT_PPARg_PPARgSRC1_0480: Odyssey Thera (OT) 8-hour Protein-Complementation Assay for Peroxisome Proliferator-activated Receptor Gamma / SRC-1 Co-activator (AID 2283387; active = hit-call score of the fitted dose curve at least 0.9, where 1 is the maximum;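 note: nuclear to cytoplasmic split Venus YFP fluorescence ratio reporting PPARg SRC-1 interaction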)
Summary of the method: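 Protein-fragment complementation in HEK293T: Venus YFP halves (residues 1-158, 159-239, mutated to IFP1/IFP2) fused to PPARg/SRC-1. 8 h exposure; N/C ratio at 488 nm; DMSO negative control.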

[4] = target: Peroxisome proliferator-activated receptor gamma (Homo sapiens) (UniProt P37231); test: OT_PPARg_PPARgSRC1_1440: Odyssey Thera (OT) 24-hour Protein-Complementation Assay for Peroxisome Proliferator-activated Receptor Gamma/ SRC-1 Co-activator (AID 2283388; active = hit-call score of the fitted dose curve at least 0.9, where 1 is the maximum;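 note: nuclear to cytoplasmic ratio of reconstituted Venus YFP fluorescence in fixed imaged cells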)
Summary of the method: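 Protein-fragment complementation between PPARg and coactivator SRC-1 was measured by fluorescence imaging in transiently transfected HEK293T cells after 24 h treatment. Signal was quantified as N/C ratio in the 488 nm channel, with DMSO as negative control.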

[5] = read-out: Tumor necrosis factor receptor superfamily member 6 (Homo sapiens) (UniProt P25445); test: LTEA_HepaRG_FAS: Life Technologies and Expression Analysis (LTEA) Assay for Fas cell surface death receptor (FAS) using HepaRG (AID 2283447); settings: mRNA level, 48 h; actives raise or lower the signal
Summary of the method: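 FAS transcript level was measured by TaqMan qRT-PCR against three housekeeping genes after 48 h chemical exposure. Cells were HepaRG, 0.5% DMSO vehicle, with a top concentration of 100 uM and half-log dilutions over eight points, in duplicate.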

[6] = read-out: Fatty acid synthase (Homo sapiens) (UniProt P49327); test: LTEA_HepaRG_FASN: Life Technologies and Expression Analysis (LTEA) Assay for Fatty Acid Synthase (FASN) using HepaRG (AID 2283448); settings: mRNA level, 48 h; actives raise or lower the signal;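 for AC50: differentiated human HepaRG liver cells in serum-free induction medium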
Summary of the method: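 FASN expression changes, up or down relative to 0.5% DMSO, were measured by qRT-PCR in human HepaRG cells after 48 h treatment with chemicals at eight concentrations (half-log steps from 100 uM).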

[7] = read-out: Cyclin Dependent Kinase Inhibitor 1A (CDKN1A), CDKN1A (gene 1026); test: LTEA_HepaRG_CDKN1A: Life Technologies and Expression Analysis (LTEA) Assay for Cyclin Dependent Kinase Inhibitor 1A (CDKN1A) using HepaRG (AID 2283450); settings: mRNA level, 48 h; actives raise or lower the signal
Summary of the method: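 Read-out is CDKN1A mRNA by TaqMan qRT-PCR, normalized to three housekeeping genes and fitted in both directions against the DMSO baseline. Human HepaRG cells were treated 48 h with test chemicals up to 100 uM in half-log steps, 0.5% DMSO.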

[8] = read-out: Cyclin D1 (CCND1), CCND1 (gene 595); test: LTEA_HepaRG_CCND1: Life Technologies and Expression Analysis (LTEA) Assay for Cyclin D1 (CCND1) using HepaRG (AID 2283451); settings: mRNA level, 48 h; actives raise or lower the signal;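 for AC50: differentiated human HepaRG liver cells in serum-free induction medium; TaqMan qRT-PCR transcript level normalised to ACTB GAPDH and POLR2A housekeeping genes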
Summary of the method: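 HepaRG plated 48 h, medium switched to serum-free induction medium, chemicals added in duplicate (top 100 uM, half-log steps, 0.5% DMSO) for 48 h, cells lysed, RNA measured by TaqMan qRT-PCR.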

[9] = read-out: catalase (CAT), CAT (gene 847); test: LTEA_HepaRG_CAT: Life Technologies and Expression Analysis (LTEA) Assay for catalase (CAT) using HepaRG (AID 2283452); settings: mRNA level, 48 h; actives raise or lower the signal;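 for AC50: TaqMan qRT-PCR signal normalized to ACTB GAPDH and POLR2A housekeeping genes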
Summary of the method: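 Expression of CAT was quantified by TaqMan qRT-PCR with ACTB/GAPDH/POLR2A normalization after 48 h chemical exposure of HepaRG. Eight-point half-log series, top 100 uM, in 0.5% DMSO; gain or loss fitted against vehicle.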

[10] = target: Bile acid receptor (Homo sapiens) (UniProt Q96RI1); test: OT_FXR_FXRSRC1_0480: Odyssey Thera (OT) 8-hour HEK293T Protein-Complementation Assay for Farnesoid X receptor/SRC-1 Co-activator (AID 2283383; active = hit-call score of the fitted dose curve at least 0.9, where 1 is the maximum)
Summary of the method: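 Human kidney HEK293T cells carried FXR/SRC-1 fragment-complementation constructs. Compounds were added and incubated 8 h. Reporter reassembly upon receptor–co-activator interaction was then quantified by fluorescence, with curves fitted in the positive direction relative to DMSO.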

[11] = target: Retinoic acid receptor RXR-alpha (Homo sapiens) (UniProt P19793); test: OT_NURR1_NURR1RXRa_1440: Odyssey Thera (OT) 24-hour HEK293T Protein Complementation Assay for Nurr1/retinoid X receptor (RXR) (AID 2283386; active = hit-call score of the fitted dose curve at least 0.9, where 1 is the maximum)
Summary of the method: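 Interaction of Nurr1 with RXRα brings fused reporter fragments together in human HEK293T cells, restoring a functional reporter. Fluorescence intensity is measured 24 h after chemical treatment, and values are analysed in the positive direction against DMSO.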

[12] = CEETOX_H295R_OHPREG: CeeTox H295R High-throughput Steroidogenesis Assay for OH-Pregnenolone (OHPREG) (AID 2283434); settings: actives raise or lower the signal
Summary of the method: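 Hormone levels in spent medium were measured by tandem mass spectrometry following liquid-liquid extraction. Cells (H295R) had been forskolin-stimulated (10 uM, 48 h) before a 48 h chemical exposure at 0.1% DMSO, with activity fitted in both directions against DMSO.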

[13] = CEETOX_H295R_OHPROG: CeeTox H295R High-throughput Steroidogenesis Assay for OH-Progesterone (OHPROG) (AID 2283435); settings: actives raise or lower the signal;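 for AC50: 17alpha-hydroxyprogesterone secreted into medium measured by HPLC-MS/MS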
Summary of the method: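 H295R, 10 uM forskolin prestim 48 h; cmpd in 0.1% DMSO 48 h; medium MTBE-extracted, HPLC-MS/MS for OH-progesterone; 7-pt std curve; bidirectional fit vs DMSO; MTT viability, chemicals diluted until viability >/=70%.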

[14] = CEETOX_H295R_ANDR: CeeTox H295R High-throughput Steroidogenesis Assay for Androstenedione (ANDR) (AID 2283436); settings: actives raise or lower the signal;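 note: human H295R adrenal cells exposed for 48 h with androstenedione measured in medium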
Summary of the method: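 Read-out is androstenedione secreted into medium, measured by tandem mass spectrometry after liquid-liquid extraction. Cells were H295R, dosed for 48 h per modified OECD 456; activity fitted in both directions relative to DMSO.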

[15] = CEETOX_H295R_CORTIC: CeeTox H295R High-throughput Steroidogenesis Assay for Corticosterone (CORTIC) (AID 2283437); settings: actives raise or lower the signal;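 note: corticosterone secreted into medium quantified by mass spectrometry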
Summary of the method: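 Corticosterone secreted into medium is measured by reverse-phase HPLC with tandem MS following liquid-liquid extraction. Cells are forskolin-stimulated (10 uM, 48 h) before 48 h test exposure; activity fitted in both directions against DMSO.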

[16] = CEETOX_H295R_CORTISOL: CeeTox H295R High-throughput Steroidogenesis Assay for Cortisol (AID 2283438); settings: actives raise or lower the signal;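 note: cortisol secreted into medium quantified by LC-MS/MS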
Summary of the method: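 Forskolin 10 uM 48 h prestim → test cmpd in DMSO (0.1% final) 48 h → medium MTBE-extracted → LC-MS/MS cortisol vs 7-pt std curve. Gain/loss of signal fitted vs DMSO. MTT viability in same wells.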

[17] = CEETOX_H295R_DOC: CeeTox H295R High-throughput Steroidogenesis Assay for DOC (AID 2283439); settings: actives raise or lower the signal
Summary of the method: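 Readout: 11-deoxycorticosterone in culture medium by reverse-phase C18 HPLC with ESI+ tandem MS after MTBE extraction. Cells: H295R, forskolin-primed (10 uM, 48 h), chemical-treated 48 h; DMSO 0.1% final. Activity fitted bidirectionally versus DMSO.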

[18] = CEETOX_H295R_ESTRADIOL: CeeTox H295R High-throughput Steroidogenesis Assay for Estradiol (AID 2283440); settings: actives raise or lower the signal;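 note: estradiol secreted into medium quantified by LC-MS/MS after dansyl derivatisation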
Summary of the method: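 Estradiol secreted into the medium was measured by tandem mass spectrometry after liquid-liquid extraction and dansylation. Human H295R cells had been forskolin-primed (10 uM, 48 h) before a 48 h chemical exposure with 0.1% DMSO.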

[19] = CEETOX_H295R_ESTRONE: CeeTox H295R High-throughput Steroidogenesis Assay for Estrone (AID 2283441); settings: actives raise or lower the signal;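 note: estrone secreted into medium measured by LC-MS/MS after dansyl derivatization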;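 for AC50: human adrenal H295R cells prestimulated with forskolin for two days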
Summary of the method: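 H295R cells prestimulated 48 h with 10 uM forskolin, then exposed 48 h to chemicals in 0.1% DMSO final; estrone in medium extracted with MTBE, dansyl-derivatized, quantified by HPLC-MS/MS; bidirectional fitting versus DMSO, viability by MTT.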

[20] = CEETOX_H295R_PROG: CeeTox H295R High-throughput Steroidogenesis Assay for Progesterone (PROG) (AID 2283442); settings: actives raise or lower the signal;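 for AC50: human H295R adrenal cells primed with 10 µM forskolin before dosing; progesterone secreted into medium by H295R cells measured by HPLC-MS/MS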
Summary of the method: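 Steps: seed H295R cells and let them adhere overnight; prime 48 h with 10 uM forskolin; dose with compound in DMSO at 0.1% final for 48 h; extract medium steroids with MTBE; measure progesterone by LC-MS/MS. MTT viability was run in the same wells.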

Measured: AC50

Chain of Bile acid receptor (Homo sapiens) (Q96RI1 whole entry, looked up, the tested form may be a part): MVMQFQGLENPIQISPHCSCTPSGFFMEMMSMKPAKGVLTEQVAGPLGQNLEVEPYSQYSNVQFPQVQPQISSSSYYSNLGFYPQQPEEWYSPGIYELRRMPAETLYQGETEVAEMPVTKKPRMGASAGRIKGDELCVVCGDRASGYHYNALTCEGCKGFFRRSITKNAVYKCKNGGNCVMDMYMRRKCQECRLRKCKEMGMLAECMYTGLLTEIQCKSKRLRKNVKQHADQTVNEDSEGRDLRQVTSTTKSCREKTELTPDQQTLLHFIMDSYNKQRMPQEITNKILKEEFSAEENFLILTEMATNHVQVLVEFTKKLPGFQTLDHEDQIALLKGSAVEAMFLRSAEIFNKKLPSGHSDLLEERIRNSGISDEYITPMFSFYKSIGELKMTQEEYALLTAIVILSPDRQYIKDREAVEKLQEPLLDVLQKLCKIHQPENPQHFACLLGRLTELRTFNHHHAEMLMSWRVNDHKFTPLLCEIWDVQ
Chain of Retinoic acid receptor RXR-alpha (Homo sapiens) (P19793 whole entry, looked up, the tested form may be a part): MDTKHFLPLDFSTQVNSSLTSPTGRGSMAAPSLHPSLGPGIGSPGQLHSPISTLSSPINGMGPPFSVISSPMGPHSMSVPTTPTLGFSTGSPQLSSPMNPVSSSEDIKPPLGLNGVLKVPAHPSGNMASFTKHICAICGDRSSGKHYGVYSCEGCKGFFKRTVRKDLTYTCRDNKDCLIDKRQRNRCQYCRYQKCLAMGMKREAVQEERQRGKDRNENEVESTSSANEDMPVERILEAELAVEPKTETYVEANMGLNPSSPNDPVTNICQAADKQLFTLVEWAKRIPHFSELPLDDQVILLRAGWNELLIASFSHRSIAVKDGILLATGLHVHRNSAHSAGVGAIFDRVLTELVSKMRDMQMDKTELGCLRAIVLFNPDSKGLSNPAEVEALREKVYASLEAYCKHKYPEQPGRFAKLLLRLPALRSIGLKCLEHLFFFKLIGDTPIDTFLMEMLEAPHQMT
Chain of Fatty acid synthase (Homo sapiens) (P49327 whole entry, looked up): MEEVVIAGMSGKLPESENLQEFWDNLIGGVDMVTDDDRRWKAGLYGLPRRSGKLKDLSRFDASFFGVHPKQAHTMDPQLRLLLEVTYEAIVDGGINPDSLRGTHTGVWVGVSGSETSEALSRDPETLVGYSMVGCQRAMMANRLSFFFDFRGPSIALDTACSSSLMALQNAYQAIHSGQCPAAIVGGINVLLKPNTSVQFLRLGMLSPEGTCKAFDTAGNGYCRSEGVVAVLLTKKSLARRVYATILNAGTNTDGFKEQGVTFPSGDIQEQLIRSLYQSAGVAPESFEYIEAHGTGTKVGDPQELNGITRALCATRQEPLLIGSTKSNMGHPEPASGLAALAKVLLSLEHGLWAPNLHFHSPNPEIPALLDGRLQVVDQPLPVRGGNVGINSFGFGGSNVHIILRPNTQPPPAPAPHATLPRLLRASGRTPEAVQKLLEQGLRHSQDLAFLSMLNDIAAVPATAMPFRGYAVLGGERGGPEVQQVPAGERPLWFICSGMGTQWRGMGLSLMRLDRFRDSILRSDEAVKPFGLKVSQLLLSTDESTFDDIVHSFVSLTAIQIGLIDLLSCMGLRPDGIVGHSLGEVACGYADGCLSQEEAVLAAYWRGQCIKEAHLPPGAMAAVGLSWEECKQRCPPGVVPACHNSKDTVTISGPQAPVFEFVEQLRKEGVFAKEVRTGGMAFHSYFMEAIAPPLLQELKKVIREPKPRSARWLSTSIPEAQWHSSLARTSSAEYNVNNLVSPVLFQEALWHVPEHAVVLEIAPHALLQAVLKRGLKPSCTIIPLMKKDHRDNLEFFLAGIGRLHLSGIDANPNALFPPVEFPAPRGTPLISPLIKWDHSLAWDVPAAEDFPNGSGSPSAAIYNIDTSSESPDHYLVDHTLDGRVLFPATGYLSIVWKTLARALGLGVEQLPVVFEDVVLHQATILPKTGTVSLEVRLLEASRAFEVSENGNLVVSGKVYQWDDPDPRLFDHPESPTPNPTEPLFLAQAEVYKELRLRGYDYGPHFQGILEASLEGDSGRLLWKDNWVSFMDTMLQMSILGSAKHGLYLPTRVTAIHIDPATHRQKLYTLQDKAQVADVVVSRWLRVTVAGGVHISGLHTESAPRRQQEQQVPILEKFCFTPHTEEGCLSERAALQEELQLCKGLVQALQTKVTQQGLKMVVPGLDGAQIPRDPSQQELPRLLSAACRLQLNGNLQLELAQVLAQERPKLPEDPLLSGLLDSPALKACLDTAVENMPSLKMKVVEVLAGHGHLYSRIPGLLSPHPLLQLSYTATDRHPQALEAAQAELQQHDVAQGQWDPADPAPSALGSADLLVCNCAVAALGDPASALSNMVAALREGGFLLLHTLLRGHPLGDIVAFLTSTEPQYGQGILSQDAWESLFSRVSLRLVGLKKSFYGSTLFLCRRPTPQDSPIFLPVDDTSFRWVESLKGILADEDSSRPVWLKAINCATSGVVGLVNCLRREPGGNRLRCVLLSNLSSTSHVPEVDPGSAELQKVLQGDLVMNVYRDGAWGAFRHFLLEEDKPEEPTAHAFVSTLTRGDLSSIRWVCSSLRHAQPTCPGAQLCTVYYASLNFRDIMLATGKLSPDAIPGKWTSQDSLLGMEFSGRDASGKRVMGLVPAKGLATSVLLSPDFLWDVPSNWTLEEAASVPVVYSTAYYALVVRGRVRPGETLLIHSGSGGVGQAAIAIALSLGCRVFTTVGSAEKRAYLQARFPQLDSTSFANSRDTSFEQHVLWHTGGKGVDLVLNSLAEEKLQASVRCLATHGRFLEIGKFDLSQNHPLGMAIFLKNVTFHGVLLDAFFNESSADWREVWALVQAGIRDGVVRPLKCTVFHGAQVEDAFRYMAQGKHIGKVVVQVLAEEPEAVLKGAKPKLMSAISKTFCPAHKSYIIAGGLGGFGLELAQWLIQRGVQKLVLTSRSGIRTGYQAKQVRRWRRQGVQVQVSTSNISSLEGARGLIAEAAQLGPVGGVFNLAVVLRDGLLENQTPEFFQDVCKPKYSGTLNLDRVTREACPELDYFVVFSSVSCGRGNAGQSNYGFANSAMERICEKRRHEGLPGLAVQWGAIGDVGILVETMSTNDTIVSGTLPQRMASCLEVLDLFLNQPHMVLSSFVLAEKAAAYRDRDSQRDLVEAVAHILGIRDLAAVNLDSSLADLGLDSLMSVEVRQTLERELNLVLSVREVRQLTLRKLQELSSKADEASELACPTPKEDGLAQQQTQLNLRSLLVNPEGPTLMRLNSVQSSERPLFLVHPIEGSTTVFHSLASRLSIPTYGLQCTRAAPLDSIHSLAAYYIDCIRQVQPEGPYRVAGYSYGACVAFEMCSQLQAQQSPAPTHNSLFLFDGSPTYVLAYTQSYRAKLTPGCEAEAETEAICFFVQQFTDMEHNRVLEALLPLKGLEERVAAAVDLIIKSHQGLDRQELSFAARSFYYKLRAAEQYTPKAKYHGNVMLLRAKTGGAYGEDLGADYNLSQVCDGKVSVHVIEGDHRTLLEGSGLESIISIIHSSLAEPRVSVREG
Chain of Peroxisome proliferator-activated receptor gamma (Homo sapiens) (P37231 whole entry, looked up, the tested form may be a part): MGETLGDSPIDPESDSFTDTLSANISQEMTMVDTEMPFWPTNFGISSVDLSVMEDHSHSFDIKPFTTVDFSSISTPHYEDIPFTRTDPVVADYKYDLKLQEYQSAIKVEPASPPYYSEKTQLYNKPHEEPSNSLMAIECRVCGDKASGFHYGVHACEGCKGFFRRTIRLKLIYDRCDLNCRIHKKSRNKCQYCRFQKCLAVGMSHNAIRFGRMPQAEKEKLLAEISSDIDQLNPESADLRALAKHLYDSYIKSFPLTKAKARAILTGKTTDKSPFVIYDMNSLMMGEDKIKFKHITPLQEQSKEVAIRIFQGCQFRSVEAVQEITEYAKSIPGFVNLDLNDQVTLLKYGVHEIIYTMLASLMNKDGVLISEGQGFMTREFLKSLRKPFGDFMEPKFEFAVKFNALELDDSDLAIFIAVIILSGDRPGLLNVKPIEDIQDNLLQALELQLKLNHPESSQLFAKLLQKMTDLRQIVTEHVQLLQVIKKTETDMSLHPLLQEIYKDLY
Chain of Estrogen receptor (Homo sapiens) (P03372 whole entry, looked up): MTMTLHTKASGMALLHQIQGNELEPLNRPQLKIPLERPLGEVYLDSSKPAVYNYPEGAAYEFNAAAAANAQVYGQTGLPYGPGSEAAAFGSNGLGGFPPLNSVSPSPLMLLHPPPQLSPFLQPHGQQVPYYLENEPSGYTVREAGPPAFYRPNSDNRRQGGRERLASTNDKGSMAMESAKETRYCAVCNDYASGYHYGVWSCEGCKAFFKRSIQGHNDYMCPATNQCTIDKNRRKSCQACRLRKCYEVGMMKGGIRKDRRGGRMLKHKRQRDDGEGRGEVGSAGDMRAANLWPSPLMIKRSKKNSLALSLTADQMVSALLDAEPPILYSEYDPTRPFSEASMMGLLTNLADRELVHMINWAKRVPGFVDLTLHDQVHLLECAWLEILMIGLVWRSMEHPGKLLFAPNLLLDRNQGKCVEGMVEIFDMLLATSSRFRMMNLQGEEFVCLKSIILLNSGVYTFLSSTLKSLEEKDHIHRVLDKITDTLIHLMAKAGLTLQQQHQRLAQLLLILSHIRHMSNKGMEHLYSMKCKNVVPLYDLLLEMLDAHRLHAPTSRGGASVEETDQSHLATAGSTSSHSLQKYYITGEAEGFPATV

O=C(Nc1ccccc1)Nc1cnns1
active: [6] 72.7 µM | [8] 74.7 µM | [9] 50 µM
inactive: [1] | [2] | [3] | [4] | [5] | [7]

CCC(C)(C)C(=O)OC1=C(c2ccc(Cl)cc2Cl)C(=O)OC12CCCCC2
inactive: [1] | [3] | [12] | [14] | [15] | [16] | [18] | [19] | [5] | [7] | [8] | [9]
active: [10] 47.5 µM | [2] 41 µM | [11] 33 µM and 70.8 µM | [3] 16 µM | [4] 38.7 µM and 50 µM | [13] 2.29 µM | [17] 0.739 µM | [20] 0.593 µM | [6] 15.1 µM

CC1(c2ccc(Oc3ccccc3)cc2)OC(=O)N(Nc2ccccc2)C1=O (centres undefined)
inactive: [1] | [3] | [4] | [8]
active: [10] 1.94 µM | [2] 1.68 µM | [5] 1.02 µM | [6] 42.4 µM | [7] 9.7 µM | [9] 12.7 µM

O=[N+]([O-])/N=C1\NCCN1Cc1ccc(Cl)nc1
inactive: [1] | [10] | [2] | [11] | [3] | [4] | [12] | [13] | [14] | [15] | [16] | [17] | [18] | [19] | [20] | [5] | [8]
active: [6] 20.6 µM | [7] 12.2 µM | [9] 39.8 µM

COc1nn(CSP(=S)(OC)OC)c(=O)s1
active: [13] 13.6 µM | [15] 33.1 µM | [17] 40.2 µM | [18] 11.5 µM | [19] 21.4 µM | [20] 38.2 µM
inactive: [1] | [10] | [2] | [11] | [3] | [4] | [12] | [16] | [5] | [6] | [7] | [8] | [9]
